High-throughput results from PubChem BioAssay.
SENP6 inh – SENP6 protease inhibitors, primary screen, biochemical, luminescence, uHTS; Sentrin-specific protease 6 (Homo sapiens), Q9GZR1; hit rate 1.8% among 330,000; inhibition, % at 10 µM; AID 2599, 2010; Recombinant SENP6 catalytic domain, aminoluciferin luminescence;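 active = inhibition above about 50% at the single tested dose, limit read from the data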;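 note: plate controls were DMSO wells with enzyme for no effect and DMSO wells lacking enzyme for full effect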
C8 TRAIL sens – viability loss with TRAIL in NB7+C8 cells, primary screen, TRAIL sensitizer project, cell-based, ATPlite luminescence; hit rate 1% among 360,000; inhibition (viability loss, TRAIL sensitization), % at 10 µM;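 active = compounds causing at least 50% loss of cell viability in the single-dose screen, relative to plate controls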
SENP8 block-1 – human SENP8 protease inhibitors, primary screen, biochemical, fluorescence, Nedd8 protein substrate, uHTS; recombinant SENP8; hit rate 0.64% among 360,000; Sentrin-specific protease 8 (Homo sapiens), Q96LD8; inhibition, % at 20 µM; AID 602440, 2012; in the data active = inhibition mostly above about 40%, no sharp cut-off; inactive = mostly below about 27%
SENP8 block-2 – SENP8 protease inhibitors, primary screen, biochemical, luminescence. Sentrin-specific protease 8 (Homo sapiens), Q96LD8. hit rate 1.2% among 330,000. purified SENP8, Z-RLRGG-aminoluciferin cleavage. inhibition, % at 10 µM. AID 2540, 2010; in the data active = inhibition above about 50%
SENP7 block – SENP7 protease inhibitors, primary screen, biochemical, luminescence, uHTS. recombinant SENP7, Z-RLRGG-aminoluciferin luminescence, 40 min. inhibition, % at 5 µM. Sentrin-specific protease 7 (Homo sapiens), Q9BQF6. hit rate 1.5% among 330,000;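 active = inhibition above about 50% at the single test dose, limit read from the data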;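 note: plate controls were DMSO with enzyme for no effect and no enzyme buffer wells for full effect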
Target sequence (Q9BQF6 706-1050 limits assumed): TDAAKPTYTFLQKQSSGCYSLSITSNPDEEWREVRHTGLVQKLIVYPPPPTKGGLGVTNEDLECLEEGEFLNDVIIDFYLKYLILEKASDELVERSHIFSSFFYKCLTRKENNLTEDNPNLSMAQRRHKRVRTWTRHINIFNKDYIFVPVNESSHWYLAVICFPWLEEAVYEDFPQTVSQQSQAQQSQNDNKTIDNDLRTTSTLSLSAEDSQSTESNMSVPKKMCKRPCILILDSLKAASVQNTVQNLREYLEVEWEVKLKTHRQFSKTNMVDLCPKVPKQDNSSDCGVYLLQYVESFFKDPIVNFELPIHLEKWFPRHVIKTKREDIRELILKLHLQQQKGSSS
PPC-1+TRAIL kill – compounds killing PPC-1 cancer cells with TRAIL present, primary screen, TRAIL potentiator project, ATPLite luminescence, uHTS. cell killing (% activity), % at 4 µM or 5 µM. AID 1443, 2008. hit rate 0.41% among 220,000. PPC-1 cells + TRAIL, ATPLite viability luminescence;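 active = cell killing above 50% in the first pass at 4 µM, then a duplicate retest at 5 µM averaging 50% or more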;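 note: plate controls were cells with TRAIL plus DMSO for no effect and medium-only wells lacking cells for full effect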
SENP8 confirm – SENP8 protease inhibitors, retest, confirmation, biochemical, luminescence, single concentration; shares compounds with SENP7 block; Recombinant SENP8, Z-RLRGG-aminoluciferin luminescence, 60 min; inhibition, % at 12.5 µM; hit rate 40% among 6,200; AID 488912, 2010;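 active = mean inhibition across replicates above about 50%, limit read from the data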
SENP6 conf – SENP6 protease inhibitors, confirmation, biochemical, luminescence, single concentration | hit rate 58% among 6,200 | shares compounds with SENP7 block | inhibition, % at 12.5 µM | recombinant SENP6, Z-RLRGG-aminoluciferin luminescence
SENP7 confirm – SENP7 protease inhibitors, retest, confirmation, biochemical, luminescence, single concentration | shares compounds with SENP7 block | recombinant SENP7, Z-RLRGG-aminoluciferin luminescence, 40 min | inhibition, % at 12.5 µM | hit rate 69% among 6,200
Casp3 SENP sel – caspase-3 protease inhibitors, confirmation, selectivity assay for SENP inhibitor project, biochemical, single concentration. inhibition, % at 12.5 µM. purified caspase-3, Z-DEVD-aminoluciferin luminescence, 60 min. shares compounds with SENP7 block. hit rate 60% among 6,200;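 active = mean inhibition above about 50%, limit read from the data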;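 note: plate controls were enzyme with DMSO for no effect and wells without caspase-3 for full effect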
Luc interf – counter-screen for SENP inhibitors: luminescence interference; shares compounds with SENP7 block; Pre-incubated SENP8/Z-RLRGG-aminoluciferin, luciferase luminescence interference; inhibition, % at 12.5 µM; hit rate 39% among 6,200;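 active = mean inhibition above about 50% when retested at one dose, limit read from the data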;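 note: plate controls were DMSO wells with completed reaction for no effect and substrate without enzyme for full effect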
* marks the source's active call; other numbers are inactive results; · = no result given. Sampled rows, rich in hits. Any-hit rate of the full collection: about 3%.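 Rule for the calls, unless noted: active = mean inhibition above about 50% in the one-dose retest (limit read from the data); inactive = the rest.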

SMILES	SENP6 inh	C8 TRAIL sens	SENP8 block-1	SENP8 block-2	SENP7 block	PPC-1+TRAIL kill	SENP8 confirm	SENP6 conf	SENP7 confirm	Casp3 SENP sel	Luc interf
O=C(O)c1ccc(N/N=C/c2cccc(C(F)(F)F)c2)cc1	73.6*	-1.7	-54.6	66.4*	46.3	·	79.7*	70.3*	94.7*	25.2	90.4*
NC(=O)c1ccsc1NC(=O)c1ccc(S(=O)(=O)N2CCCCC2)cc1	66.7*	35.5	-20.6	57.8*	49.7	7.7	56.8*	71.9*	91.7*	55.8*	22.8
O=C(Nc1ccccc1)Nc1nccs1	25.0	-19.6	9.1	4.6	7.3	16.7	·	·	·	·	·
COc1cccc(NC(=O)c2ccc(NC(=O)C(C)(C)C)cc2)c1	73.2*	15.8	26.6	37.2	71.9*	16.0	70.6*	65.8*	86.5*	82.2*	69.6*
Cc1c(C(=O)Nc2ccccn2)oc2ccccc12	64.3*	13.1	2.2	57.0*	75.9*	35.6	1.0	54.8*	79.1*	56.3*	55.6*
COc1ccc(NC(=O)OC(C)C)cc1	55.1*	3.2	31.5	29.6	25.0	20.1	23.8	33.6	70.7*	75.2*	34.6
Cc1nnc(N/N=C/c2ccccc2C(F)(F)F)n1N	16.4	-20.4	12.0	4.3	-0.1	·	·	·	·	·	·
Cc1ccccc1Nc1nc2ccccc2s1	-0.1	21.8	10.1	68.2*	72.0*	19.7	84.4*	83.7*	95.4*	68.9*	70.6*
Cc1ccc(CNc2ncccc2-c2nc3cc(Cl)ccc3o2)cc1	10.0	-10.6	-260.3	-2.5	15.0	28.6	·	·	·	·	·
Cc1ccsc1C=Nc1ccc(O)cc1	68.3*	-3.4	97.1*	8.2	37.5	5.7	29.0	15.5	-14.4	12.9	6.2
CC1CCN(CCCCOc2ccccc2[N+](=O)[O-])CC1	0.9	-20.6	7.2	-7.5	-0.9	14.7	·	·	·	·	·
O=C(NCCCc1nc2ccccc2[nH]1)c1ccc(F)cc1	-5.7	-26.8	3.4	-4.7	-12.5	-0.8	·	·	·	·	·
O=C(NCC1CC1)c1ccc2c3n(nc2c1)-c1ccc(Cl)cc1CO3	19.2	40.2	-92.7	12.2	4.3	·	·	·	·	·	·
CCCNC(=O)C1CC(=O)N(c2ccc(OCc3ccc(Cl)cc3)cc2)C1 (centres undefined)	84.1*	7.4	4.5	61.0*	87.6*	·	37.4	37.0	37.6	44.5	13.1
CCOc1ccc2nc(NC(=S)N(C)C)sc2c1	77.5*	12.6	14.5	48.9	56.8*	11.5	71.0*	69.2*	92.1*	57.8*	81.9*
CC(C)N1CCC1(C)C(=O)Nc1cccc2ccccc12 (centres undefined)	·	-3.8	-7.7	·	·	·	·	·	·	·	·
Cc1cc(C)cc(NC(=S)Nc2cccc3ccccc23)c1	70.6*	-22.2	-391.3	59.1*	25.6	·	-3.0	2.3	0.8	5.9	7.4
